# PubChem BioAssay (EPA / NIEHS)
# Records with an inconclusive call do not appear. The source made the active and inactive calls. The calls were made as follows: active = hit-call score of the fitted dose curve at least 0.9, where 1 is the maximum; inconclusive = response in the unintended direction; inactive = score below 0.9.
# Legend:
# [1] = biological target: human SRC Proto-Oncogene, Non-receptor Tyrosine Kinase (SRC), SRC (gene 6714) (UniProt P12931); assay: NVS_ENZ_hSRC: NovaScreen (NVS) Enzymatic Assay for human SRC Proto-Oncogene, Non-receptor Tyrosine Kinase (SRC) (AID 2283223)
# Method in brief: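 Compounds passing 30% inhibition at 25 uM (duplicate) were titrated to a top concentration of 50 uM. Enzyme activity read by fluorescence with mobility-shift substrate/product separation after 1 h; DMSO baseline.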
# [2] = biological target: human Tyrosine Protein Kinase Receptor Tie-2 (Tie2), TEK (gene 7010) (UniProt Q02763); assay: NVS_ENZ_hTie2: NovaScreen (NVS) Enzymatic Assay for human Tyrosine Protein Kinase Receptor Tie-2 (Tie2) (AID 2283225)
# Method in brief: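 Substrate and product were separated by mobility shift and detected by fluorescence after a 1-hour reaction with recombinant Tie2. Chemicals passing a 25 uM single-point screen were titrated to a maximum of 50 uM. Results were normalized to DMSO baseline.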
# [3] = biological target: human Raf-1 Proto-Oncogene, serine/threonine Kinase (RAF1), RAF1 (gene 5894) (UniProt P04049); assay: NVS_ENZ_hRAF1: NovaScreen (NVS) Enzymatic Assay for human Raf-1 Proto-Oncogene, serine/threonine Kinase (RAF1) (AID 2283216)
# Method in brief: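 Single-point screening at 25 uM (duplicate), followed by singleton concentration-response to 50 uM maximum for chemicals exceeding threshold. Enzyme activity from fluorescent substrate-product mobility-shift separation after 1 h, relative to DMSO.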
# [4] = biological target: human Protein Tyrosine Phosphatase Receptor Type F (PTPRF), PTPRF (gene 5792) (UniProt P10586); assay: NVS_ENZ_hPTPRF: NovaScreen (NVS) Enzymatic Assay for human Protein Tyrosine Phosphatase Receptor Type F (PTPRF) (AID 2283213)
# Method in brief: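 Cell-free fluorescence enzyme assay with recombinant protein and substrate; product separated by electrophoretic mobility shift. Read 1 h after dosing, single 25 uM duplicate screen, then concentration-response up to 50 uM; loss of signal vs DMSO.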
# [5] = biological target: rat Catechol-O-Methyl Transferase (COMT), Comt (gene 24267) (UniProt P22734); assay: NVS_ENZ_rCOMT: NovaScreen (NVS) Enzymatic Assay for rat Catechol-O-Methyl Transferase (COMT) (AID 2283235)
# Method in brief: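 Rat dorsal striatum extract served as COMT source; product quantified by HPLC/spectrophotometry, read at 0 h after dosing. Primary single-concentration screen at 25 uM, followed by concentration series to a 50 uM maximum.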
# [6] = tested on: rat Monoamine Oxidase, MAO-A, Peripheral (MAOAP), gene 29253; assay: NVS_ENZ_rMAOAP: NovaScreen (NVS) Enzymatic Assay for rat Monoamine Oxidase, MAO-A, Peripheral (MAOAP) (AID 2283237)
# Method in brief: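 Scintillation counting tracked MAO-A activity in a cell-free rat liver mitochondrial membrane prep, read 1.17 hours after compound addition. Single-point duplicate testing at 25 uM preceded concentration-response follow-up; activity was fitted relative to DMSO.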
# [7] = biological target: human Protein Tyrosine Phosphatase Receptor Type M (PTPRM), PTPRM (gene 5797) (UniProt P28827); assay: NVS_ENZ_hPTPRM: NovaScreen (NVS) Enzymatic Assay for human Protein Tyrosine Phosphatase Receptor Type M (PTPRM) (AID 2283215)
# Method in brief: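 Read-out is fluorescence after electrophoretic separation of substrate and product, taken 1.33 h post-dosing with recombinant enzyme. Compounds screened at 25 uM in duplicate, then concentration series for actives; activity as signal loss relative to DMSO.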
# [8] = biological target: human Sirtuin 1 (SIRT1), SIRT1 (gene 23411) (UniProt Q96EB6); assay: NVS_ENZ_hSIRT1: NovaScreen (NVS) Enzymatic Assay for human Sirtuin 1 (SIRT1) (AID 2283219)
# Method in brief: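 Cell-free recombinant SIRT1 with a fluorescent substrate; substrate and product separated by electrophoretic mobility shift and read by fluorescence intensity, 1 h after dosing. Primary screen at 25 uM in duplicate; hits re-run in concentration-response up to 50 uM, relative to DMSO.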
# [9] = biological target: human Tropomyosin Receptor Kinase A (TRKA), NTRK1 (gene 4914) (UniProt P04629); assay: NVS_ENZ_hTrkA: NovaScreen (NVS) Enzymatic Assay for human Tropomyosin Receptor Kinase A (TRKA) (AID 2283224)
# Method in brief: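 Compounds were screened at 25 uM in duplicate, then concentration series to a 50 uM top for those meeting threshold (e.g. 30% inhibition). Enzyme was recombinant human TrkA, incubated 1 h. Product formation was quantified by fluorescence after mobility-shift separation.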
# [10] = biological target: human Vascular Endothelial Growth Factor Receptor 3 (VEGFR3), FLT4 (gene 2324) (UniProt P35916); assay: NVS_ENZ_hVEGFR3: NovaScreen (NVS) Enzymatic Assay for human Vascular Endothelial Growth Factor Receptor 3 (VEGFR3) (AID 2283229)
# Method in brief: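 Chemicals first run in duplicate at 25 uM, with actives re-tested in concentration series to a top of 50 uM. Recombinant VEGFR3 activity measured after 1 h via fluorescence with mobility-shift product separation; inhibition fitted relative to DMSO.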
# [11] = biological target: human Vascular Endothelial Growth Factor Receptor 2 (VEGFR2), KDR (gene 3791) (UniProt P35968); assay: NVS_ENZ_hVEGFR2: NovaScreen (NVS) Enzymatic Assay for human Vascular Endothelial Growth Factor Receptor 2 (VEGFR2) (AID 2283230)
# Method in brief: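 Cell-free recombinant VEGFR2 kinase, fluorescent substrate with electrophoretic mobility-shift separation; read 1 h after dosing. Screened at 25 uM in duplicate, hits to concentration-response up to 50 uM; loss-of-signal versus DMSO.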
# [12] = biological target: human Sirtuin 3 (SIRT3), SIRT3 (gene 23410) (UniProt Q9NTG7); assay: NVS_ENZ_hSIRT3: NovaScreen (NVS) Enzymatic Assay for human Sirtuin 3 (SIRT3) (AID 2283222)
# Method in brief: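 Cell-free enzyme assay with recombinant protein and fluorescent substrate, product separated by electrophoretic mobility shift; read 1 hour after dosing. Screened in duplicate at 25 uM, then singleton concentration-response up to 50 uM; loss of signal versus DMSO.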
# [13] = biological target: human Rho Associated Coiled-coil Containing Protein Kinase 1 (ROCK1), ROCK1 (gene 6093) (UniProt Q13464); assay: NVS_ENZ_hROCK1: NovaScreen (NVS) Enzymatic Assay for human Rho Associated Coiled-coil Containing Protein Kinase 1 (ROCK1) (AID 2283214)
# Method in brief: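 Compounds first run in duplicate at 25 uM against recombinant human ROCK1, then followed in concentration series. Kinase activity was read 1 h post-dosing by fluorescence with mobility-shift separation, as signal loss relative to DMSO.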
# [14] = biological target: human Sirtuin 2 (SIRT2), SIRT2 (gene 22933) (UniProt Q8IXJ6); assay: NVS_ENZ_hSIRT2: NovaScreen (NVS) Enzymatic Assay for human Sirtuin 2 (SIRT2) (AID 2283217)
# Method in brief: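 Single-point duplicate screen at 25 uM, then concentration-response (max 50 uM) for chemicals passing threshold. Enzyme activity of recombinant human SIRT2 measured after 1 hr by fluorescence with mobility-shift separation of product; DMSO baseline.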
# [15] = biological target: rabbit Imidazoline 2 Central (I2C), CKB (gene 100009085) (UniProt P00567); assay: NVS_ENZ_rabI2C: NovaScreen (NVS) Enzymatic Assay for rabbit Imidazoline 2 Central (I2C) (AID 2283228)
# Method in brief: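 Rabbit brain membranes, cell-free; readout by filter-based scintillation counting 1.5 hours after dosing, loss of signal vs DMSO. Initial duplicate test at 25 uM, then concentration-response with 50 uM top concentration.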
# [16] = biological target: rat Adenylate Cyclase, Forskolin Stimulated, Adcy5 (gene 64532) (UniProt Q04400); assay: NVS_ENZ_rACFSKBinding: NovaScreen (NVS) Enzymatic Assay for rat Adenylate Cyclase, Forskolin Stimulated (AID 2283232)
# Method in brief: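 Chemicals were first tested at 25 uM in duplicate, then hits run as concentration series with top concentration 50 uM. Enzyme source was rat forebrain membranes; radiometric filter read-out after 1 h, referenced to DMSO.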
# [17] = biological target: rat Acetylcholinesterase (AChE), Ache (gene 83817) (UniProt P37136); assay: NVS_ENZ_rAChE: NovaScreen (NVS) Enzymatic Assay for rat Acetylcholinesterase (AChE) (AID 2283233)
# Method in brief: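 Compounds first screened at 25 uM in duplicate, then those passing threshold tested in concentration series up to 50 uM, against AChE from rat brain membranes. Enzyme activity read by absorbance at 0.33 h; inhibition scored versus DMSO.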
# [18] = biological target: human Vascular Endothelial Growth Factor Receptor 1 (VEGFR1), FLT1 (gene 2321) (UniProt P17948); assay: NVS_ENZ_hVEGFR1: NovaScreen (NVS) Enzymatic Assay for human Vascular Endothelial Growth Factor Receptor 1 (VEGFR1) (AID 2283226)
# Method in brief: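 Kinase activity of recombinant human VEGFR1 was read by fluorescence after electrophoretic separation of product from substrate, 1 h post-dosing; initial duplicate single-point testing at 25 uM, followed by concentration-series follow-up, with DMSO as baseline.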
# human Rho Associated Coiled-coil Containing Protein Kinase 1 (ROCK1), ROCK1 (gene 6093), sequence (Q13464 whole entry, looked up): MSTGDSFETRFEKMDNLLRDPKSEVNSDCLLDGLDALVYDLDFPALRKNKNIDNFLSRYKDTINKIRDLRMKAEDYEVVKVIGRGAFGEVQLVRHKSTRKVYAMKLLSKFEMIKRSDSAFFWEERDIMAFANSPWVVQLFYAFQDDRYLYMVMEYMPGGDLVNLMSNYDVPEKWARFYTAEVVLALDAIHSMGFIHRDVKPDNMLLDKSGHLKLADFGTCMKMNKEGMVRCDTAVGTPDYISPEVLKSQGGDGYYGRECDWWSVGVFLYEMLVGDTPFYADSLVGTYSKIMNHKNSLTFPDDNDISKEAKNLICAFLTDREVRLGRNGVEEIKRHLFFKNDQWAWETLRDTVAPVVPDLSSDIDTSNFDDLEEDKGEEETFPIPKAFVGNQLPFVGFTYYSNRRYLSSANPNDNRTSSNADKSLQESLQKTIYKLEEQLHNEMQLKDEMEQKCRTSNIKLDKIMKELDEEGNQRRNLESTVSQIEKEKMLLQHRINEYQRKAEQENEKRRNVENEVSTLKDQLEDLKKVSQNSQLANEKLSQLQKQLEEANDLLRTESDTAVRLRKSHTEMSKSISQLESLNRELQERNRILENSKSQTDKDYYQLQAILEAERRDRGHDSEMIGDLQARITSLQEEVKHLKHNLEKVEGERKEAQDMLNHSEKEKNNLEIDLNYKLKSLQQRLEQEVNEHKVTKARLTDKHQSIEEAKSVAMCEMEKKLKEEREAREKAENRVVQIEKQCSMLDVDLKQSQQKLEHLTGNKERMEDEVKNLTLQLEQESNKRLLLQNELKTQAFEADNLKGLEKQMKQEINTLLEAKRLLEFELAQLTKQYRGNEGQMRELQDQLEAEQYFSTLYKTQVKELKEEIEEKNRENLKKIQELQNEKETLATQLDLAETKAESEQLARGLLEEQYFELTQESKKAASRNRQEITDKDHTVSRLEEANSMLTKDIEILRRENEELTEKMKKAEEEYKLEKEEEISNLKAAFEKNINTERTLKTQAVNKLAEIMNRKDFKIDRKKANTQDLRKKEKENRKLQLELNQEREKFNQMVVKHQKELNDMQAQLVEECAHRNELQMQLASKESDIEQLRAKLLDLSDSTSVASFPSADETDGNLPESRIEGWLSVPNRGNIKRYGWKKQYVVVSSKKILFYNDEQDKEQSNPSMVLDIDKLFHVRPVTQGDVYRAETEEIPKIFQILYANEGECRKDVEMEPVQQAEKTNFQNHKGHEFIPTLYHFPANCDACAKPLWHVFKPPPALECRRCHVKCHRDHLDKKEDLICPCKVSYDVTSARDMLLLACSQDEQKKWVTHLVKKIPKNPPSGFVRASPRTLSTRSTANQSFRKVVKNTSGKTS
# human Protein Tyrosine Phosphatase Receptor Type M (PTPRM), PTPRM (gene 5797), sequence (P28827 whole entry, looked up): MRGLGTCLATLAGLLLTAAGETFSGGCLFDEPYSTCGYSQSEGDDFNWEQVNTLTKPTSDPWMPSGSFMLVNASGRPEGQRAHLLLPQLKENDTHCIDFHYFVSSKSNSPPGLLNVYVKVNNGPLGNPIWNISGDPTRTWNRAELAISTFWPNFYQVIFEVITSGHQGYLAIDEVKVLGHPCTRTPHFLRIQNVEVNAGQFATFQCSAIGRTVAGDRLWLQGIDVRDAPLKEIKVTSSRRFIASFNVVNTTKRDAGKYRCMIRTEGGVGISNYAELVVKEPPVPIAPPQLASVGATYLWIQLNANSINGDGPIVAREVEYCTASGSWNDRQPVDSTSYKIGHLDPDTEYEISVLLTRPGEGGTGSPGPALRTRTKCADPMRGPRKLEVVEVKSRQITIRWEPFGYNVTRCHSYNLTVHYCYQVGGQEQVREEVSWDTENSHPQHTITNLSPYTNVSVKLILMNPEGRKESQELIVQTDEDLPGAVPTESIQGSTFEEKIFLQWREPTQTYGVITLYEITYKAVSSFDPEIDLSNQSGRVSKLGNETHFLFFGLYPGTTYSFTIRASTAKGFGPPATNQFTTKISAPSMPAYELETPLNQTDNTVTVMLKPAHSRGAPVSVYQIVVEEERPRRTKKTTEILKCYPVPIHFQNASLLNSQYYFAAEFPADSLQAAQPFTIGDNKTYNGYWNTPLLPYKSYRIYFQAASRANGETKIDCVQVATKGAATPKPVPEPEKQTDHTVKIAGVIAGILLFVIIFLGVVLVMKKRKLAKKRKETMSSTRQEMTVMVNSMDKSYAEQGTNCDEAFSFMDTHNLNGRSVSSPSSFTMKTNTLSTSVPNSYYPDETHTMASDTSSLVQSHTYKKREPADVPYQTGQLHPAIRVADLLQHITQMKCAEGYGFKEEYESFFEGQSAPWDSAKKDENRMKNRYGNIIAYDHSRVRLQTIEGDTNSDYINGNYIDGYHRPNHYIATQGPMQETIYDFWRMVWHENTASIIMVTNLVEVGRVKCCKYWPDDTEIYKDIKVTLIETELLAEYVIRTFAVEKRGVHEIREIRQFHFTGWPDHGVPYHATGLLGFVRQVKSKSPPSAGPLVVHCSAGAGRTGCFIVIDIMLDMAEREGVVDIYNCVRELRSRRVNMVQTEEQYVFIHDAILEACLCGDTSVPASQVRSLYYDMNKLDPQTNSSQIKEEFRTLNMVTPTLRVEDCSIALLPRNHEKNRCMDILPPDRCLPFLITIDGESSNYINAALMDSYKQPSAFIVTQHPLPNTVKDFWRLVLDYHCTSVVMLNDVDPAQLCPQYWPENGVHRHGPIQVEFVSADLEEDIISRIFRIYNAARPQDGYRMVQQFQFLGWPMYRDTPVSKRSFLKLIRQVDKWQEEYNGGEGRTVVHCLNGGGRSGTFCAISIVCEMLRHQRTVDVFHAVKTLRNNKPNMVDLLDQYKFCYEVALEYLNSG
# human Sirtuin 1 (SIRT1), SIRT1 (gene 23411), sequence (Q96EB6 whole entry, looked up): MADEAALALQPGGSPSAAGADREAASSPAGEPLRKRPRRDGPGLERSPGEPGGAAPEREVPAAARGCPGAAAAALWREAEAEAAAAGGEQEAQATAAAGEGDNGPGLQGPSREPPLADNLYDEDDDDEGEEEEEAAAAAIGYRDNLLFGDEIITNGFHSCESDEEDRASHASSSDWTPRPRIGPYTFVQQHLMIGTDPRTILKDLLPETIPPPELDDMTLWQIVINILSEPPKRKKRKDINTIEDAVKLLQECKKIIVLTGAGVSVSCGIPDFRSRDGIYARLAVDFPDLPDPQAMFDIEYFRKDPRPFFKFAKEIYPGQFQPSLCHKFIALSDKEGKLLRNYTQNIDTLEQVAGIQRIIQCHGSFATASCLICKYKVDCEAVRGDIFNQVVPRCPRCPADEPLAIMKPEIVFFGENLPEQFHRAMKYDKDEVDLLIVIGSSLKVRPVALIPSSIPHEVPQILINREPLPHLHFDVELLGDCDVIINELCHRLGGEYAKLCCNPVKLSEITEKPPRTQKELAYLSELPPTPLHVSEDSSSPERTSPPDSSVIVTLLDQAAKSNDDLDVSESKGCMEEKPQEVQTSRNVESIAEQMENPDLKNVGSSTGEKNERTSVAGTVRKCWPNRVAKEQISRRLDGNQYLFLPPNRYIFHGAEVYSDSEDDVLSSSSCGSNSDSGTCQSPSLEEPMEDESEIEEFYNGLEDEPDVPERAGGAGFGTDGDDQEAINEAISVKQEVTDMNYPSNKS
# human Tyrosine Protein Kinase Receptor Tie-2 (Tie2), TEK (gene 7010), sequence (Q02763 whole entry, looked up): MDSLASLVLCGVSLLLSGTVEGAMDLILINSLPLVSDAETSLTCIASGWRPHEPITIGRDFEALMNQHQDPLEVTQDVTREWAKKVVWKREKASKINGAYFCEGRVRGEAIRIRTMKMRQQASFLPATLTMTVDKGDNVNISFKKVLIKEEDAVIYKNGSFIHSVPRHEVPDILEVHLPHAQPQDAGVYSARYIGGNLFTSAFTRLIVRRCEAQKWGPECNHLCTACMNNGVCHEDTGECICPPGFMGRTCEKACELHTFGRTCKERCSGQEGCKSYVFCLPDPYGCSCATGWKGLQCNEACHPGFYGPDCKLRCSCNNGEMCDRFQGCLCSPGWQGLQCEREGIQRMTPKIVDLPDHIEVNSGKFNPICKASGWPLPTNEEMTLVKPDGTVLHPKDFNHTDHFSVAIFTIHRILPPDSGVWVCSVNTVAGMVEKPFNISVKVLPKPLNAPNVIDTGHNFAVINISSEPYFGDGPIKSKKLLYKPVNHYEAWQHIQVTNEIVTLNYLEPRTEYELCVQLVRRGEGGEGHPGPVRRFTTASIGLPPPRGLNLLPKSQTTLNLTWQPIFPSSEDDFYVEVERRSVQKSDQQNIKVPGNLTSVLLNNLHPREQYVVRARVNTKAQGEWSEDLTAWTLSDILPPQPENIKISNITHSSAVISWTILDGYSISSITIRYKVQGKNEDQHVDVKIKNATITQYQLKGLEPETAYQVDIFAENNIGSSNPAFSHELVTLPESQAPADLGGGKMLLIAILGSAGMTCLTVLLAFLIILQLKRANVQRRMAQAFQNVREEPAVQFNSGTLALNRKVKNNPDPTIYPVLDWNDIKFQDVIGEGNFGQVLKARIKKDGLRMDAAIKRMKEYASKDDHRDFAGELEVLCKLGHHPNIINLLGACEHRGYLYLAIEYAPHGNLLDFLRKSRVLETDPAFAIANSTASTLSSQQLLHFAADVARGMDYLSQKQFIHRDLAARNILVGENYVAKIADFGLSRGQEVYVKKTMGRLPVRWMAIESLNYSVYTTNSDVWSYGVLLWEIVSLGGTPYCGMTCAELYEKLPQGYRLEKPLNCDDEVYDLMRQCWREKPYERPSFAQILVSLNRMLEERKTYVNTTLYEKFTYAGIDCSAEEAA
# rabbit Imidazoline 2 Central (I2C), CKB (gene 100009085), sequence (P00567 whole entry, looked up): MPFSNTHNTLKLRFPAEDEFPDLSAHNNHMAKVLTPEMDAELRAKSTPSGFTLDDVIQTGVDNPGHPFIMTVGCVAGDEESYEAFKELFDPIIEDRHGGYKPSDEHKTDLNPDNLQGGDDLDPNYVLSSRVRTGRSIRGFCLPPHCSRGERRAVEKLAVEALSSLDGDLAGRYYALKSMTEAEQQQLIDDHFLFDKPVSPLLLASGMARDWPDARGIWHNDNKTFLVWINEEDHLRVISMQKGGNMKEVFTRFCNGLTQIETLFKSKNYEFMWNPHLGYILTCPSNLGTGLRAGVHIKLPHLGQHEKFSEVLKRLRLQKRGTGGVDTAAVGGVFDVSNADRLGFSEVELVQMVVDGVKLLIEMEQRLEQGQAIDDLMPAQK
smiles,measurement,setting,value
CC(C)(C)C(O)(CCc1ccc(Cl)cc1)Cn1cncn1 (stereo not drawn),outcome,[1],inactive
same,outcome,[2],inactive
N#CC(Br)Br,outcome,[3],inactive
Oc1ccc2ccc3cccc4ccc1c2c34,AC50,[4],16.5 µM (active)
same,AC50,[2],13.6 µM (active)
same,AC50,[5],25 µM (active)
same,AC50,[6],1.18 µM (active)
CCNS(=O)(=O)C(F)(F)C(F)(F)C(F)(F)C(F)(F)C(F)(F)C(F)(F)C(F)(F)C(F)(F)F,outcome,[7],inactive
same,outcome,[8],inactive
same,outcome,[1],inactive
same,outcome,[9],inactive
same,outcome,[2],inactive
same,outcome,[10],inactive
same,outcome,[11],inactive
O=C(Oc1ccc(Br)cc1)N1CCN2CCC1CC2,outcome,[7],inactive
same,outcome,[12],inactive
same,outcome,[2],inactive
CS(=O)(=O)NC(=O)c1cc(Oc2ccc(C(F)(F)F)cc2Cl)ccc1[N+](=O)[O-],outcome,[13],inactive
Cc1ccc(N=C=O)cc1N=C=O,AC50,[14],25 µM (active)
CCCSC(=O)N(CCC)CCC,outcome,[7],inactive
Clc1ccc(Cl)c(Cl)c1,outcome,[8],inactive
same,outcome,[11],inactive
O=C(O)C1C2CCC(O2)C1C(=O)O (stereo not drawn),outcome,[7],inactive
Cc1ccc(N)c(N)c1,outcome,[8],inactive
same,outcome,[1],inactive
same,outcome,[15],inactive
CCC[CH2][Sn]([Cl])([CH2]CCC)[CH2]CCC,AC50,[8],7.38 µM (active)
same,AC50,[16],41 µM (active)
CC(C)(O)c1cnn2c(-c3ccc(F)c(-c4c(F)cccc4C#N)c3)cnc2n1,AC50,[15],0.362 µM (active)
same,outcome,[16],inactive
same,outcome,[6],inactive
ClCCOCCCl,outcome,[12],inactive
same,outcome,[1],inactive
CN(C)C(=O)Nc1ccc(Cl)cc1,outcome,[15],inactive
same,outcome,[17],inactive
C[C@]12C=CC3=C4CCC(=O)C=C4CC[C@H]3[C@@H]1CC[C@@H]2O,outcome,[3],inactive
CCN(CC)N=O,outcome,[4],inactive
same,outcome,[7],inactive
same,outcome,[3],inactive
same,outcome,[14],inactive
same,outcome,[2],inactive
same,outcome,[18],inactive
same,outcome,[11],inactive
c1ccc2c(c1)oc1ccccc12,outcome,[7],inactive
CCCCCCCCCCCCCN1CC(C)OC(C)C1 (stereo not drawn),outcome,[13],inactive
same,AC50,[5],20.8 µM (active)
CCC12COCN1COC2,outcome,[13],inactive
ClC1=C(Cl)C2(Cl)C3C(Cl)C=CC3C1(Cl)C2(Cl)Cl (stereo not drawn),outcome,[13],inactive
